From PubChem BioAssay (Tox21)
Inconclusive results are not listed. Active and inactive are the calls of the source. Unless noted, calls come from the whole dose curve; as a rule, active = well fitted curve in the direction sought with a large enough effect in the repeat runs; inconclusive = weak or mixed curves; inactive = no such curve, though single readings can be large; an effect the other way counts as inactive or inconclusive.

Key:
[1] = molecular target: Thyrotropin receptor (Homo sapiens) (UniProt P16473); assay: qHTS assay to identify small molecule agonists of the thyroid stimulating hormone receptor (TSHR) signaling pathway (AID 1224843; calls by dose curve; note: nearly all actives have a fitted effect of over 45% in size)
Chain of Thyrotropin receptor (Homo sapiens) (P16473 whole entry, looked up): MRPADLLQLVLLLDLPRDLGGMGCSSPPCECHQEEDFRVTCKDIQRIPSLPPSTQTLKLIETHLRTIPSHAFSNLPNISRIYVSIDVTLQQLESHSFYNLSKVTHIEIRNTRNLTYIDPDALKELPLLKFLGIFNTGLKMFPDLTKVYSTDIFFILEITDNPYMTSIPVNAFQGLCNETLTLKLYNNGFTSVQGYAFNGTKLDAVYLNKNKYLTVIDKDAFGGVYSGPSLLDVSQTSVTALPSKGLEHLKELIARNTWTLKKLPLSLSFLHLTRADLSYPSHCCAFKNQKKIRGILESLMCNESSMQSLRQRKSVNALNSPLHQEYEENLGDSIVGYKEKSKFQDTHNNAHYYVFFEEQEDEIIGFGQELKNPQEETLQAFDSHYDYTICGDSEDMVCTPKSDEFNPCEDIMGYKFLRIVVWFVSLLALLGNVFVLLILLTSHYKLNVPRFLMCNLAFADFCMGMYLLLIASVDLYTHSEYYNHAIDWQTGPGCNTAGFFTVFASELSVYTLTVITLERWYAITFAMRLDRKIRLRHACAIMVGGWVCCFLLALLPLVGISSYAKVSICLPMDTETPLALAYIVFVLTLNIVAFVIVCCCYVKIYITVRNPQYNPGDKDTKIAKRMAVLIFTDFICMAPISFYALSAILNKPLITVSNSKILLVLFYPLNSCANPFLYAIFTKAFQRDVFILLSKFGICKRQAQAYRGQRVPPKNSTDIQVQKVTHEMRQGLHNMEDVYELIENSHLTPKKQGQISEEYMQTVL
Method in brief: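 Screening of the Tox21 10K collection used HEK293 cells engineered with TSHR at 800 cells per well. After a 30-min room-temperature compound exposure, HTRF cAMP reagents were added and fluorescence recorded 1 h later.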

[2] = qHTS assay to identify small molecule agonists of the hypoxia (HIF-1) signaling pathway - cell viability counter screen (AID 1224844; calls by dose curve; note: nearly all actives have a fitted effect of over 50% in size)
Method in brief: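 Cells (HRE-bla ME-180, 2,000 per well) sat 5 hrs at 37C, got compound for 17 hrs, were read for CCF4-AM FRET, and were finally lysed with CellTiter-Glo for a 30 min room-temperature luminescence read.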

[3] = qHTS assay to identify small molecule agonists of H2AX (AID 1224845; active = well fitted activation curve with a large enough effect in the signal ratio in the repeat runs, not every such curve was filed as active; the % refers to the signal ratio)
Method in brief: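 Phospho-H2AX Ser139 measured by HTRF (ex 320 nm; em 665 and 620 nm) after 24 hr antibody incubation. Compounds, 15 concentrations, 0.76% DMSO, were applied to CHO-K1 cells for 3hr at 37C before lysis.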

[4] = qHTS assay to identify small molecule agonists of the hypoxia (HIF-1) signaling pathway (AID 1224846; active = well fitted activation curve with a large enough effect in the signal ratio in the repeat runs, not every such curve was filed as active; the % refers to the signal ratio)
Method in brief: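 A low-serum medium (0.5% dialyzed FBS) holding 2,000 HRE-bla ME-180 cells per well is preincubated for 5 hrs, dosed with compounds by pintool, and kept a further 17 hrs at 37C, 5% CO2 before CCF4-AM FRET detection of beta-lactamase.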

[5] = qHTS RealTime-Glo MT Cell Viability Assay in HepG2 cells - 24 hour (AID 1224867); note: nearly all actives have a fitted effect of over 50% in size
Method in brief: (§1)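 Cells + NanoLuc/prosubstrate dispensed (600 cells/well) → 5 h at 37 C/5% CO2 → compounds in DMSO transferred → 40 h incubation at 37 C, luminescence read at 0, 8, 16, 24, 32, 40 h.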

[6] = qHTS RealTime-Glo MT Cell Viability Assay in HEK293 cells - 32 hour (AID 1224868); note: top concentration of the series differs between compounds; nearly all actives have a fitted effect of over 50% in size
Method in brief: (§2)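 Tox21 10K qHTS, HEK293, 600 cells/well, RealTime-Glo reagent co-dispensed with cells; 5 h preincubation, compound by pintool, 37 C, luminescence at 0–40 h.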

[7] = A CellTox Green Cytotoxicity Assay to monitor cytotoxicity in HEK293 cells - 0 hour (AID 1224869); note: nearly all actives have a fitted effect of over 50% in size
Method in brief: (§3)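 Fluorescence intensity, read at 0, 8, 16, 24, 32 and 40 h of compound treatment, reflected dye binding to DNA of dead HEK293 cells; compounds (23 nL, DMSO) were added 5 h after plating cells with reagent.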

[8] = qHTS RealTime-Glo MT Cell Viability Assay in HepG2 cells - 40 hour (AID 1224870); note: nearly all actives have a fitted effect of over 50% in size
Method in brief: (§4)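 Real-time viability: cells seeded at 600 per well together with NanoLuc and cell-permeant prosubstrate, compounds added after 5 h incubation. Luminescence tracked at 0, 8, 16, 24, 32 and 40 h of exposure.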

[9] = qHTS RealTime-Glo MT Cell Viability Assay in HEK293 cells - 40 hour (AID 1224874); conditions: RealTime-Glo luminescence, hits give low values; note: nearly all actives have a fitted effect of over 50% in size
Method in brief: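 Viable HEK293 cells reduce a cell-permeant prosubstrate; the product diffuses out and is consumed by NanoLuc in the medium to give light. Compounds went in after a 5 h incubation and plates were read over the treatment course.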

[10] = A CellTox Green Cytotoxicity Assay to monitor cytotoxicity in HEK293 cells - 24 hour (AID 1224875); note: series mostly up to about 77 µM; nearly all actives have a fitted effect of over 45% in size
Method in brief: as §3

[11] = A CellTox Green Cytotoxicity Assay to monitor cytotoxicity in HepG2 cells - 16 hour (AID 1224876); note: nearly all actives have a fitted effect of over 45% in size
Method in brief: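 Using 1536-well format, dye-containing HepG2 suspension was seeded, allowed 5 h at 37 C/5% CO2, dosed by pintool with compounds, positive and negative controls, and imaged for fluorescence across 40 h.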

[12] = qHTS RealTime-Glo MT Cell Viability Assay in HepG2 cells - 32 hour (AID 1224877); note: nearly all actives have a fitted effect of over 55% in size
Method in brief: as §1

[13] = A CellTox Green Cytotoxicity Assay to monitor cytotoxicity in HEK293 cells - 40 hour (AID 1224871); note: nearly all actives have a fitted effect of over 45% in size
Method in brief: as §3

[14] = qHTS RealTime-Glo MT Cell Viability Assay in HEK293 cells - 16 hour (AID 1224872)
Method in brief: as §2

[15] = qHTS RealTime-Glo MT Cell Viability Assay in HepG2 cells - 8 hour (AID 1224873); note: nearly all actives have a fitted effect of over 55% in size
Method in brief: as §4

[16] = qHTS assay to identify small molecule agonists of H2AX - cell viability counter screen (AID 1224847; calls by dose curve;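 note: wild-type CHO-K1 cells; top concentration of the series differs between compounds; nearly all actives have a fitted effect of over 30% in size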)
Method in brief: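 For this counter screen, overnight-attached CHO-K1 cells received test compounds (15 concentrations, 0.76% DMSO final); 3 hr later at 37C, CellTiter-Glo reagent was added and luminescence recorded after 30 min at room temperature.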
% is set by controls: 0 for no effect and ±100 for the full control effect.

CCCC(=O)C(CC)Sc1ccoc1C (configuration not stated)
inactive: Potency [1] | outcome [2] | outcome [3] | outcome [4] | outcome [5] | outcome [6] | outcome [7] | outcome [8] | max response [9] -5.27% | Potency [10] | Potency [11] | outcome [12]

CC(=O)OC1CCC(C(C)(C)C)CC1 (configuration not stated)
inactive: Potency [1] | outcome [2] | outcome [3] | outcome [4] | outcome [5] | outcome [6] | outcome [7] | outcome [8] | Potency [13] | outcome [14] | outcome [15] | max response [9] 0.815% | Potency [10] | Potency [11] | outcome [12]

CCN1CCN(C(=O)N[C@@H](C(=O)N[C@@H]2C(=O)N3C(C(=O)O)=C(CSc4nnnn4C)CS[C@H]23)c2ccc(O)cc2)C(=O)C1=O
inactive: Potency [1] | outcome [2] | outcome [4] | outcome [16] | outcome [5] | outcome [6] | outcome [7] | outcome [8] | Potency [13] | outcome [14] | outcome [15] | max response [9] 15.1% | Potency [10] | Potency [11] | outcome [12]

C[C@@H]1NC(=O)[C@@H](N)CNC(=O)[C@H](C2CCNC(N)=N2)NC(=O)/C(=C/NC(N)=O)NC(=O)[C@H](CNC(=O)C[C@@H](N)CCCN)NC1=O (some centres not stated)
inactive: activation [1] -10.7% [at 0.349 µM] | activity change, negative = cytotoxicity [2] 3.53% [at 0.29 µM] | activation (H2AX phosphorylation) [3] -2.47% [at 0.582 µM] | activation [4] -0.509% [at 0.291 µM] | activity change, negative = cytotoxicity [5] 4.49% [at 0.29 µM] | activity change, negative = cytotoxic [6] 0.857% [at 0.29 µM] | cytotoxicity [7] 0.414% [at 0.29 µM] | activity change, negative = cytotoxic [8] 3.51% [at 0.29 µM] | activity change, negative = cytotoxicity [14] 0.93% [at 0.29 µM] | viability change, negative = cytotoxic [15] 3.98% [at 0.29 µM] | max response [9] 0.0952% | activity change [10] 19.3% [at 0.29 µM, hits give high values] | cytotoxicity increase [11] -2.83% [at 0.29 µM] | activity change, negative = cytotoxic [12] 3.72% [at 0.29 µM]

C=CC(=O)OCC[N+](C)(C)C
inactive: Potency [1] | outcome [2] | outcome [3] | outcome [4] | outcome [5] | outcome [6] | outcome [7] | outcome [8] | Potency [13] | outcome [14] | outcome [15] | Potency [10] | Potency [11] | outcome [12]

CC(O)CCCCn1c(=O)c2c(ncn2C)n(C)c1=O (configuration not stated)
inactive: Potency [1] | outcome [2] | outcome [4] | outcome [16] | outcome [5] | outcome [6] | outcome [7] | outcome [8] | Potency [13] | outcome [14] | outcome [15] | Potency [10] | Potency [11] | outcome [12]

C[C@H]1COc2c(C3(N)CC3)c(F)cc3c(=O)c(C(=O)O)cn1c23
inactive: Potency [1] | outcome [2] | outcome [3] | outcome [4] | outcome [5] | outcome [6] | outcome [7] | outcome [8] | Potency [13] | outcome [15] | max response [9] 1.9% | Potency [10] | Potency [11] | outcome [12]

CCCc1ccc(O)c(OC)c1
inactive: Potency [1] | outcome [2] | outcome [3] | outcome [4] | outcome [5] | outcome [6] | outcome [7] | outcome [8] | Potency [13] | outcome [14] | outcome [15] | max response [9] 6.36% | Potency [10] | Potency [11] | outcome [12]

COCc1nnc(-c2ccc[n+]([O-])c2)n1-c1c(Cl)c(Cl)cc2[nH]c(=O)c(=O)[nH]c12
inactive: Potency [1] | outcome [2] | outcome [4] | outcome [16] | outcome [5] | outcome [6] | outcome [7] | outcome [8] | Potency [13] | outcome [14] | outcome [15] | max response [9] -6.51% | Potency [10] | Potency [11] | outcome [12]

COC(=O)c1ccc(C(=O)O)cc1
inactive: Potency [1] | outcome [2] | outcome [3] | outcome [4] | outcome [5] | outcome [7] | outcome [8] | Potency [13] | outcome [14] | outcome [15] | max response [9] 1.5% | Potency [10] | Potency [11] | outcome [12]

CCCCN=C(N)N=C(N)N
inactive: Potency [1] | outcome [2] | outcome [3] | outcome [4] | outcome [5] | outcome [6] | outcome [8] | Potency [13] | outcome [14] | outcome [15] | max response [9] -14.6% | Potency [10] | Potency [11] | outcome [12]

CC(C)CC(O)Cc1ccccc1 (configuration not stated)
inactive: Potency [1] | outcome [2] | outcome [4] | outcome [16] | outcome [5] | outcome [6] | outcome [7] | outcome [8] | Potency [13] | outcome [14] | outcome [15] | max response [9] 1.47% | Potency [10] | Potency [11] | outcome [12]

CNC(C)=O
inactive: Potency [1] | outcome [2] | outcome [3] | outcome [4] | outcome [5] | outcome [7] | outcome [8] | Potency [13] | outcome [14] | outcome [15] | max response [9] -0.0492% | Potency [10] | Potency [11] | outcome [12]

CCc1ncc(C)[nH]1
inactive: Potency [1] | outcome [2] | outcome [3] | outcome [4] | outcome [5] | outcome [6] | outcome [7] | outcome [8] | Potency [13] | outcome [14] | outcome [15] | Potency [10] | Potency [11] | outcome [12]

CCOCCOCCOC(C)=O
inactive: Potency [1] | outcome [2] | outcome [4] | outcome [16] | outcome [5] | outcome [6] | outcome [7] | outcome [8] | Potency [13] | outcome [14] | outcome [15] | max response [9] 7.47% | Potency [11] | outcome [12]

CC(=O)O[C@@H]1CC2C3CCc4cc(OC(=O)c5ccccc5)ccc4C3CCC2(C)[C@H]1OC(C)=O (some centres not stated)
inactive: Potency [1] | outcome [2] | outcome [3] | outcome [4] | outcome [5] | outcome [6] | outcome [8] | Potency [13] | outcome [14] | outcome [15] | max response [9] 0.184% | Potency [10] | Potency [11] | outcome [12]
